From PubChem BioAssay (NCATS) come the findings set out here.

Experiment [1] deals with DNA dC->dU-editing enzyme APOBEC-3G (Homo sapiens) (UniProt Q9HC16). In words: qHTS for inhibitors of Vif-A3G interactions: Validation (AID 588379). Note: potency is the fitted concentration of half-maximal effect. Put shortly: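 HeLa cells stably expressing Vif and A3G-eYFP, 700 cells/well, incubated overnight at 37 deg C, then exposed to compound overnight at 37 deg C. Inhibition of Vif-mediated degradation read as increased yellow fluorescence (Ex 488/Em 500-530) by laser-scanning cytometry.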
DNA dC->dU-editing enzyme APOBEC-3G (Homo sapiens), sequence (Q9HC16 whole entry, looked up): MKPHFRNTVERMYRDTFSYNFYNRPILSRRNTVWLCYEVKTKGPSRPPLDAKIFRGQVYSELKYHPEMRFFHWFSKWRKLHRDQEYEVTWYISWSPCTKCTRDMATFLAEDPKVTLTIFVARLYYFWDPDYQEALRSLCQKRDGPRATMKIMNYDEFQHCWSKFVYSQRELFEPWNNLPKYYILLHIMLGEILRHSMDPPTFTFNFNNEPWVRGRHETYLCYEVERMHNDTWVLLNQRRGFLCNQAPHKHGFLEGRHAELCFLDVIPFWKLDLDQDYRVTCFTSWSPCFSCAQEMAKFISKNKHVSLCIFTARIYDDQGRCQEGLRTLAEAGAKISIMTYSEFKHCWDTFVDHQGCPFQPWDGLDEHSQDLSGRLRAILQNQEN

In experiment [2] the target is Estrogen receptor (Homo sapiens) (UniProt P03372). Briefly: qHTS assay for small molecule agonists of estrogen receptor alpha signaling (AID 588514; calls by dose curve; note: nearly all actives have a fitted effect of over 70% in size; note: potency is the fitted concentration of half-maximal effect;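 for activation: 0% = vehicle only and 100% = reference agonist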). Put shortly: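 ER-alpha-UAS-bla GripTite HEK 293 cells in medium with 2% charcoal/dextran-treated FBS were treated with compound titrations at 37 C for 18 hrs; beta-lactamase reporter read by CCF4 fluorescence after 2 hrs at RT.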
Estrogen receptor (Homo sapiens), sequence (P03372 whole entry, looked up): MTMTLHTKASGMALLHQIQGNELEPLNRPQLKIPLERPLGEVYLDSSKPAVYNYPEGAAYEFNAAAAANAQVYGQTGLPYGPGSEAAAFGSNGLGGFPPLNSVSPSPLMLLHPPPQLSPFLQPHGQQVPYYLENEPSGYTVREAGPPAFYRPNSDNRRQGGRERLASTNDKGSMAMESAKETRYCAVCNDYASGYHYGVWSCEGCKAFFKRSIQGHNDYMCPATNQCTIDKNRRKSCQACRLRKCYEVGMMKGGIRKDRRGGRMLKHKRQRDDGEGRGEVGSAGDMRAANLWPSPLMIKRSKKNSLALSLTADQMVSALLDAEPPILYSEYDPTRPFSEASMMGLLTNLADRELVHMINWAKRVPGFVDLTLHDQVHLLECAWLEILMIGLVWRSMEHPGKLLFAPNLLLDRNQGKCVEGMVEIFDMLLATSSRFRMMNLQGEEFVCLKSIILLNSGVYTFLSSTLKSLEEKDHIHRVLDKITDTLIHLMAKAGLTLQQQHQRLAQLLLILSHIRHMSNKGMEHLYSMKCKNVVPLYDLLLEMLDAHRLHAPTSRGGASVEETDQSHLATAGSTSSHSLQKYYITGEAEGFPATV
A general note: In qHTS, concentration-response curves come from the screen itself.

In experiment [3] the target is Glucocorticoid receptor (Homo sapiens) (UniProt P04150). Briefly: qHTS assay for small molecule antagonists of glucocorticoid receptor signaling (AID 588533; active = well fitted inhibition curve with a large enough effect in the signal ratio, with a control signal flat, not every such curve was filed as active; the % refers to the signal ratio; note: potency is the fitted concentration of half-maximal effect). A digest of the protocol: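 Antagonist-mode qHTS: compound titrations added to GRE-bla HeLa cells, then dexamethasone 2 nM final; 18 h, 37 C. CCF4 FRET fluorescence normalized to dexamethasone and DMSO; IC50 from Hill fit.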
Glucocorticoid receptor (Homo sapiens), sequence (P04150 whole entry, looked up): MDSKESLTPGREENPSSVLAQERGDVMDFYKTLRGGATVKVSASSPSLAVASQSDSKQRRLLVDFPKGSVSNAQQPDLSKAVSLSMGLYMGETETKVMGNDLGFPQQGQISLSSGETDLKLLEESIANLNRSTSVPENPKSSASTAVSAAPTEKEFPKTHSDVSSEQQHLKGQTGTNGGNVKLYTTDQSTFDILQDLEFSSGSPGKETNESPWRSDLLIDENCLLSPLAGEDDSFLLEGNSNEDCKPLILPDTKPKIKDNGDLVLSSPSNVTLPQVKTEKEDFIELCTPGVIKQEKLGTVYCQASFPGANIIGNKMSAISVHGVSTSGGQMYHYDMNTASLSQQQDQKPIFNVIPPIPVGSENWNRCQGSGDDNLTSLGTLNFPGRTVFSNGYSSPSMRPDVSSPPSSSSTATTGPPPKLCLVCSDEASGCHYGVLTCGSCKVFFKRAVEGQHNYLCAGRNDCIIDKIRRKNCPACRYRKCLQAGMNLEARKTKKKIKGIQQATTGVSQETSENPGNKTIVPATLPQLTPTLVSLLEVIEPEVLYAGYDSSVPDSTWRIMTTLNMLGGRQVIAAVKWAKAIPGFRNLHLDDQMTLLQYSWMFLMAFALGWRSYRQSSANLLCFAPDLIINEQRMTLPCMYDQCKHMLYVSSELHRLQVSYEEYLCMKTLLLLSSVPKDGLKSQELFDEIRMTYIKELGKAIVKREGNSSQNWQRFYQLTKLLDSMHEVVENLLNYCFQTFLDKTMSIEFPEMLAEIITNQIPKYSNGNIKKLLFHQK

The target of experiment [4] is Peroxisome proliferator-activated receptor gamma (Homo sapiens) (UniProt P37231). In words: qHTS assay for small molecule antagonists of peroxisome proliferator-activated receptor gamma signaling (AID 588537; active = well fitted inhibition curve with a large enough effect in the signal ratio, with a control signal flat, not every such curve was filed as active; the % refers to the signal ratio; note: potency is the fitted concentration of half-maximal effect). Put shortly:
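Step one: plate 3000 HEK293 UAS-bla cells per well in medium with 1% stripped serum and hold 6-6.5 h at 37 C. Step two: add compound and 50 nM agonist for 16 h. Step three: CCF4 loading, fluorescence read.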

Experiment [5] deals with Vitamin D3 receptor (Homo sapiens) (UniProt P11473). Briefly: qHTS assay for small molecule agonists of vitamin D receptor signaling (AID 588543; calls by dose curve;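 note: 0% = DMSO basal and 100% = reference agonist control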). Put shortly: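 β-lactamase reporter, VDR-UAS-bla HEK293T, agonist mode. Cells plated 5 h at 37 °C, compound titration 16 h at 37 °C, CCF4 dye 2 h RT, ratio 460/530 nm. Hill fit → EC50, efficacy vs 50 nM 1α,25-(OH)2D3.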
Vitamin D3 receptor (Homo sapiens), sequence (P11473 whole entry, looked up): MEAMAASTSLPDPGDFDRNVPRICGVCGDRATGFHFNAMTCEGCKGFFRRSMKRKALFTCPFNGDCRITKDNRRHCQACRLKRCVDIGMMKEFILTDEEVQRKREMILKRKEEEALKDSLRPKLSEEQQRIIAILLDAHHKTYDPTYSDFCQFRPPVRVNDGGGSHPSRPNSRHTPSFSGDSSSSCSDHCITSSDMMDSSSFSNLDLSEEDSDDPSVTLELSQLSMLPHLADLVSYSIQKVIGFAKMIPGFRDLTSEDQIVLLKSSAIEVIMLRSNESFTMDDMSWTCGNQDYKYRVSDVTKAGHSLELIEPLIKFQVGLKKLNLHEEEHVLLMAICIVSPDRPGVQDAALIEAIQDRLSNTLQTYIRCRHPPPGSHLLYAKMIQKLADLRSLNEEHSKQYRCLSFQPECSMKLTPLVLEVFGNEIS
Experiment [6] has as its target Estrogen receptor (Homo sapiens) (UniProt P03372). Briefly: qHTS assay for small molecule antagonists of estrogen receptor alpha signaling (AID 588513; active = well fitted curve in the direction sought with a large enough effect in the signal ratio, with a control signal flat, not every such curve was filed as active; the % refers to the signal ratio; note: % is set by controls: 0 for no effect and ±100 for the full control effect). A digest of the protocol: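 Beta-lactamase reporter, antagonist mode, HEK 293 GripTite cells; 0.5nM E2 stimulus, 18 h, 37 C; CCF4 dye 2 h RT; fluorescence. IC50 and efficacy from Hill fits, normalized to E2 and DMSO.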

In experiment [7] the target is Androgen receptor (Homo sapiens) (UniProt P10275). In words: qHTS assay for small molecule agonists of androgen receptor signaling (AID 588515; active = well fitted curve in the direction sought with a large enough effect in the signal ratio, with a control signal flat; the % refers to the signal ratio; note: % is set by controls: 0 for no effect and ±100 for the full control effect). The settings on record: AR-UAS-bla HEK293, beta-lactamase ratio, agonist 16 h; stronger effect = higher value. A digest of the protocol:
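EC50 and efficacy came from Hill fits of titrations (up to 92 uM) normalized to 30 nM R1881 as 100% and DMSO as 0%. Compound exposure was 16 h at 37 C on AR-UAS-bla HEK293 cells, with a 405/460/530 nm CCF4 fluorescence read.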

The target is the same in experiment [8]. In words: qHTS assay for small molecule antagonists of androgen receptor signaling (AID 588516; active = well fitted curve in the direction sought with a large enough effect in the signal ratio, with a control signal flat, not every such curve was filed as active; the % refers to the signal ratio; note: % is set by controls: 0 for no effect and ±100 for the full control effect). Put shortly: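 HEK293 AR-UAS-bla cells, 10% dialyzed FBS medium; cpd titration + R1881 10 nM final, 16 h 37 C; CCF4 2 h RT; FRET ratio; IC50/efficacy via Hill fit.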
The target of experiment [9] is Bile acid receptor (Homo sapiens) (UniProt Q96RI1). In words: qHTS assay for small molecule antagonists of farnesoid X receptor signaling (AID 588526; calls by dose curve; note: % is set by controls: 0 for no effect and ±100 for the full control effect). A digest of the protocol:
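Antagonist mode: titrated compounds tested against chenodeoxycholic acid stimulation (normalized to 50 uM CDCA and DMSO) in GeneBLAzer HEK293T cells for 16 h. Beta-lactamase read by CCF4 fluorescence; IC50 from Hill fits.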

The target of experiment [10] is Glucocorticoid receptor (Homo sapiens) (UniProt P04150). In words: qHTS assay for small molecule agonists of glucocorticoid receptor signaling (AID 588532; active = well fitted curve in the direction sought with a large enough effect in the signal ratio, with a control signal flat; the % refers to the signal ratio;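 note: 100% = dexamethasone at 0.1 µM and 0% = DMSO only wells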). The settings on record: HeLa MMTV-bla, beta-lactamase ratio, agonist, 18 h; stronger effect = higher value; percent of dexamethasone control, DMSO zero. A digest of the protocol:
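MMTV-bla HeLa beta-lactamase reporter cells in 1% charcoal/dextran FBS medium, compounds up to 92 uM for 18 h at 37 C, CCF4 readout; normalized to 0.1 uM dexamethasone (100%), EC50 and efficacy from Hill fits.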

In experiment [11] the target is Peroxisome proliferator-activated receptor gamma (Homo sapiens) (UniProt P37231). Briefly: qHTS assay for small molecule agonists of peroxisome proliferator-activated receptor gamma signaling (AID 588536; active = well fitted curve in the direction sought with a large enough effect in the signal ratio, with a control signal flat, not every such curve was filed as active; the % refers to the signal ratio;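 note: 0% = DMSO basal wells and 100% = rosiglitazone at 2 µM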). Put shortly: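 HEK293 UAS-bla reporter line, 1% charcoal/dextran FBS; titration, 16 h, 37 C; CCF4 loading 2 h RT; fluorescence 460/530 nm. Normalized to rosiglitazone 2 uM = 100%, DMSO = 0%.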
Peroxisome proliferator-activated receptor gamma (Homo sapiens), sequence (P37231 whole entry, looked up): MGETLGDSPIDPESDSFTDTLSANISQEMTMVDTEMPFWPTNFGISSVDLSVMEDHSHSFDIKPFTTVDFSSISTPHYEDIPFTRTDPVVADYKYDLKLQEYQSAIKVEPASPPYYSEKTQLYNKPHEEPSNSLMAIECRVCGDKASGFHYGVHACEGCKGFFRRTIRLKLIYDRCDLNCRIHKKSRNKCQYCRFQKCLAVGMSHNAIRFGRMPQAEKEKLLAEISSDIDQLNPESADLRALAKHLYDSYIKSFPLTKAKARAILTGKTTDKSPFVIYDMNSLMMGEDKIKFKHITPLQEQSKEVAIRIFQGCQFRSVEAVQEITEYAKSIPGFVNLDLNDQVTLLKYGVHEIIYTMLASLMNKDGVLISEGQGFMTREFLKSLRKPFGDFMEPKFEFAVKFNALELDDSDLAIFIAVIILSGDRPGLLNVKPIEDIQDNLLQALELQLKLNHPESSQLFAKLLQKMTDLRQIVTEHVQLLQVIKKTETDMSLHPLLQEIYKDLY

Experiment [12] has as its target Vitamin D3 receptor (Homo sapiens) (UniProt P11473). Briefly: qHTS assay for small molecule antagonists of vitamin D receptor signaling (AID 588541; calls by dose curve). A digest of the protocol:
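VDR-UAS-bla HEK293T cells in 2% charcoal-stripped FBS were stimulated with 1-alpha,25-dihydroxyvitamin D3 (3 nM final) plus compound for 16 h at 37 C. The beta-lactamase CCF4 readout was normalized to 50 nM agonist and DMSO, and Hill fits gave IC50.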

A short description of experiment [13]: qHTS assay for small molecule agonists of retinoid X receptor alpha signaling (AID 588544; calls by dose curve;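 for activation: 0% = DMSO basal wells and 100% = reference agonist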). Conditions: HEK293T RXRa-UAS-bla, beta-lactamase reporter, 18 h; 530 nm emission.
For experiment [14], the target named is Retinoic acid receptor RXR-alpha (Homo sapiens) (UniProt P19793). Described as above.
Retinoic acid receptor RXR-alpha (Homo sapiens), sequence (P19793 whole entry, looked up): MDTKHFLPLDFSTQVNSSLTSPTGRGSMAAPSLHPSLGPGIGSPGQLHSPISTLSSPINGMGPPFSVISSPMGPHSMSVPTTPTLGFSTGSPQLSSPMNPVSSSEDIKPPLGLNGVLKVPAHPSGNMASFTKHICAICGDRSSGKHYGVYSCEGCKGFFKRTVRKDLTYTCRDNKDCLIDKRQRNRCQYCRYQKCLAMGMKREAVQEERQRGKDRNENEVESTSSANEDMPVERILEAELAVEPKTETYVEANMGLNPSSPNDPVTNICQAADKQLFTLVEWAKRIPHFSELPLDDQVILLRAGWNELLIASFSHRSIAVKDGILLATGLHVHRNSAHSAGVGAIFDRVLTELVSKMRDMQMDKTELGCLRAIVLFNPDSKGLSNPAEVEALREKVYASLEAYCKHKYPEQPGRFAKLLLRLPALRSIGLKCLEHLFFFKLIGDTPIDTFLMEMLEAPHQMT
The target in experiment [15] is Thyroid hormone receptor beta (Homo sapiens) (UniProt P10828). Briefly: qHTS assay for small molecule agonists of thyroid hormone receptor beta signaling (AID 588545; calls by dose curve). A digest of the protocol: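 In this cell-based screen, titrated compounds act on HEK 293 cells held in medium with 2% charcoal/dextran FBS, NEAA and pyruvate for 18 hrs at 37 C. Responses are expressed relative to T3 (10 nM) as 100% and basal DMSO as 0%.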
Thyroid hormone receptor beta (Homo sapiens), sequence (P10828 whole entry, looked up): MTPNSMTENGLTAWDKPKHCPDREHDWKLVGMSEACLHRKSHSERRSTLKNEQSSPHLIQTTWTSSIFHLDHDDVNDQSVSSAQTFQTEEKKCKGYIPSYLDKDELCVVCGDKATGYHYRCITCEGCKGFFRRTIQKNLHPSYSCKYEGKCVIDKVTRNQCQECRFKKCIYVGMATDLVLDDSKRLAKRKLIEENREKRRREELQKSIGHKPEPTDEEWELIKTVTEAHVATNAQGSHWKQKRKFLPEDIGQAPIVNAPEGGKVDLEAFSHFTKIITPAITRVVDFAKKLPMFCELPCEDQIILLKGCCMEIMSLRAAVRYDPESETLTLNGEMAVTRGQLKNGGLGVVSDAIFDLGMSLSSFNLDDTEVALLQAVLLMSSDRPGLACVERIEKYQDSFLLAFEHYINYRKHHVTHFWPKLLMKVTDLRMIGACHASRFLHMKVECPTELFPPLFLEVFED

The nature of experiment [16]: qHTS assay for small molecule antagonists of retinoid X receptor alpha signaling (AID 588546; active = well fitted inhibition curve with a large enough effect in the signal ratio, with a control signal flat, not every such curve was filed as active; the % refers to the signal ratio). The settings on record: HEK293T RXRa-UAS-bla, beta-lactamase ratio, antagonist mode; measured here: W530 green channel, cytotoxicity proxy. A digest of the protocol:
(§1)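 Beta-lactamase reporter inhibition, read as CCF4 fluorescence ratio (ex 405, em 460/530 nm) after 2 h at RT. HEK293T UAS-bla cells, 2500/well, were stimulated with 9-cis-RA at 500 or 100 nM final alongside test compound for 18 h at 37 C.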

Experiment [17] addresses Retinoic acid receptor RXR-alpha (Homo sapiens) (UniProt P19793). The experiment is described as above. Conditions: HEK293T RXRa-UAS-bla, beta-lactamase ratio, antagonist mode. Put shortly:
as §1

The target in experiment [18] is Thyroid hormone receptor beta (Homo sapiens) (UniProt P10828). In words: qHTS assay for small molecule antagonists of thyroid hormone receptor beta signaling (AID 588547; active = well fitted inhibition curve with a large enough effect in the signal ratio, with a control signal flat, not every such curve was filed as active; the % refers to the signal ratio). The settings on record: TR-UAS-bla HEK293, beta-lactamase ratio, antagonist mode, 18 h. Put shortly: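 TR-UAS-bla GripTite HEK293 cells in 2% charcoal/dextran FBS medium; compounds 0.59 nM to 92 uM with T3 at 0.4nM final, 18 h at 37 C. Beta-lactamase read by CCF4 fluorescence (460/530 nm); Hill fits gave IC50 and efficacy.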

Structures are written as SMILES. Records with an inconclusive call do not appear. The source made the active and inactive calls. Unless noted, calls come from the whole dose curve; as a rule, active = well fitted inhibition curve with a large enough effect; inconclusive = small, poorly fitted or top-dose-only effect; inactive = flat fitted curve, though single readings scatter.

Androgen receptor (Homo sapiens), sequence (P10275 whole entry, looked up): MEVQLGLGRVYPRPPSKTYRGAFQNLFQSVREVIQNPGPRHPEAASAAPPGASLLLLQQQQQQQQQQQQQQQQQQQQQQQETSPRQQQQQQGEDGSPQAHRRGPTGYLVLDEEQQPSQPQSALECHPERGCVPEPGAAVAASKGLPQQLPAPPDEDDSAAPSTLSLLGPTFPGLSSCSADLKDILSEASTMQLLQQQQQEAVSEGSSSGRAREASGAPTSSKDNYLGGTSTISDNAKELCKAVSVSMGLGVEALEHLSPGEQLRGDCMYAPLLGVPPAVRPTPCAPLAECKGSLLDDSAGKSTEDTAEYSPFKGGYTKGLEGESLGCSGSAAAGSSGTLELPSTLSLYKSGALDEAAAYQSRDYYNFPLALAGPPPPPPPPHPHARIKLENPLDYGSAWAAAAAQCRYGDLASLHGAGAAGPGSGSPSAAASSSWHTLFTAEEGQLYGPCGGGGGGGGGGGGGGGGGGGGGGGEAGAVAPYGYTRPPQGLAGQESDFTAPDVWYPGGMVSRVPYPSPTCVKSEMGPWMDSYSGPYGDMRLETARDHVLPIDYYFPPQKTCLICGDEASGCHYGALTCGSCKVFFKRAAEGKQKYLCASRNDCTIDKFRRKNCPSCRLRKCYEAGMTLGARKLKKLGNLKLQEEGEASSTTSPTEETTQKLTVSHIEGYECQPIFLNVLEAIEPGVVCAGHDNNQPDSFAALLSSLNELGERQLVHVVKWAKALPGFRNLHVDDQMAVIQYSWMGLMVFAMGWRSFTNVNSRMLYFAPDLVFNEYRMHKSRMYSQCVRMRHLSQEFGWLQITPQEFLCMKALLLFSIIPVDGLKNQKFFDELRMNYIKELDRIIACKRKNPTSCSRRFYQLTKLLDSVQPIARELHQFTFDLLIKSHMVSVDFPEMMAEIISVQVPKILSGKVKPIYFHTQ
Bile acid receptor (Homo sapiens), sequence (Q96RI1 whole entry, looked up): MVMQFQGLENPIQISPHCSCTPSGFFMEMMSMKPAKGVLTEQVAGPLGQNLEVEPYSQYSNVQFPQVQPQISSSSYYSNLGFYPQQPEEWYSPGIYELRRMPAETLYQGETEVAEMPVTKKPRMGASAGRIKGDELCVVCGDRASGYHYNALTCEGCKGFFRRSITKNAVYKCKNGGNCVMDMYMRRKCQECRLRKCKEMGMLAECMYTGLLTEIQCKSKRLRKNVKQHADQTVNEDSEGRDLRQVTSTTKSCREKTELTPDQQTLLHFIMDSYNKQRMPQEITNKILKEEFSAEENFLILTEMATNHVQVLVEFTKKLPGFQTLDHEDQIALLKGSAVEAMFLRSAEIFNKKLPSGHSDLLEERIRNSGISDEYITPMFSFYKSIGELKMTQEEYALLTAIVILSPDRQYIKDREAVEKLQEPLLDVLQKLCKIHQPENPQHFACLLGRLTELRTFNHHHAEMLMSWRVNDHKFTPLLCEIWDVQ

In the case of `O=C(O)c1cccnc1C(=O)O`, the Potency entry in experiment [1] was “inactive”.

For the compound `CC(C)NC[C@H](O)COc1ccc(CC(N)=O)cc1`, the Potency result in experiment [1] is “inactive”.

Turning to `CCCc1c(-c2ccc(O)cc2)nn(-c2ccc(O)cc2)c1-c1ccc(O)cc1`, the Potency result in experiment [1] is “inactive”. For the same compound, the figures for the Potency in [2], in [3] and in experiment [4] were 0.0112 µM (active), 28.2 µM (active) and 22.4 µM (active), respectively. For the same compound, the result in experiment [5] was inactive.

On to `CC(=O)NNC(=O)N1Cc2ccccc2Oc2ccc(Cl)cc21`, for which the Potency entry in [1] was “inactive”.

In the case of `NC/C=C\C(=O)O`, the Potency result in [1] was “inactive”.

`N[C@H](C(=O)O)c1cc(O)cc(O)c1`: the Potency result in experiment [1] is “inactive”.

For `COc1cc(CNC(=O)CCCCCCC(C)C)ccc1O`, the Potency entry in [1] was “inactive”.

For `Oc1cc(O)c2c(c1)O[C@H](c1ccc(O)c(O)c1)[C@@H](O)C2`, the Potency entry in experiment [1] is “inactive”.

`NS(=O)(=O)c1cccc2c1c([N+](=O)[O-])cc1nc(O)c(O)nc12`: in experiment [1], the Potency result is “inactive”.

Regarding `O=C1Nc2ccc(I)cc2/C1=C/c1cc(Br)c(O)c(Br)c1`, the Potency in experiment [1] is 4.22 µM (active).

Take `O=S(=O)(c1cccc2c(Cl)cccc12)N1CCCNCC1`: in experiment [1], the Potency entry is “inactive”.

Regarding `NC(N)=NC(N)=Nc1ccccc1`, the Potency entry in experiment [1] was “inactive”.

For `CC(C)(CO)Cc1cc(C(C)(C)C)c(O)c(C(C)(C)C)c1`, the Potency entry in [1] was “inactive”.

For the compound `CN1CCc2cc(Cl)c(O)cc2[C@@H](c2ccccc2)C1`, the Potency result in [1] was “inactive”.

As for `O=[N+]([O-])c1cccc2c(Br)[nH]nc12`, the Potency result in [1] was “inactive”.

As to `N=C(N)SCCc1cnc[nH]1`, in experiment [1], the Potency entry is “inactive”.

Consider `NC(=O)c1ccccc1`, for which the compound was called inactive in experiment [6], in [8], in experiment [9], in experiment [12], in [5] and in experiment [15]. Further, the Potency entry in experiment [2], in experiment [3], in experiment [11], in experiment [4] and in [14] was “inactive” in each case. The activation in experiment [7] is -3.5% (inactive); in [10] it was -7.58% (inactive). Moreover, the max response in experiment [13] is -1.09%; in experiment [16], -3.13%; in [17] it was 5.33% (inactive). In [18], the activity change % (negative = inhibition) was -4.09% (inactive).
